Experimental data taken from PubChem BioAssay (Tox21).
Values without a mark were called inactive. Results filed as inconclusive are left out. Where a call stands in place of a potency, no number is given. The source made the active and inactive calls. Unless noted, calls come from the whole dose curve.

Key:
[1] = qHTS assay to identify small molecule antagonists of the estrogen receptor beta (ER-beta) signaling pathway - cell viability counter screen (AID 1259382; active = well fitted curve in the direction sought with a large enough effect in the repeat runs; an effect the other way counts as inactive or inconclusive; note: nearly all actives have a fitted effect of over 55% in size; note: potency is the fitted concentration of half-maximal effect)
Method in brief: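 Agonist-stimulated (1nM E2) ER-beta-UAS-bla HEK293T cells are incubated with library compounds for 16 hr at 37C. Cell viability is then assessed in the reporter-assay wells by adding CellTiter-Glo and reading luminescence after 30 min.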

[2] = molecular target: Estrogen receptor (Homo sapiens) (UniProt P03372); assay: qHTS assay to identify small molecule agonists of the estrogen receptor alpha (ER-alpha) signaling pathway in the presence of an antagonist (AID 1259383); note: nearly all actives have a fitted effect of over 15% in size; note: potency is the fitted concentration of half-maximal effect
Chain of Estrogen receptor (Homo sapiens) (P03372 whole entry, looked up): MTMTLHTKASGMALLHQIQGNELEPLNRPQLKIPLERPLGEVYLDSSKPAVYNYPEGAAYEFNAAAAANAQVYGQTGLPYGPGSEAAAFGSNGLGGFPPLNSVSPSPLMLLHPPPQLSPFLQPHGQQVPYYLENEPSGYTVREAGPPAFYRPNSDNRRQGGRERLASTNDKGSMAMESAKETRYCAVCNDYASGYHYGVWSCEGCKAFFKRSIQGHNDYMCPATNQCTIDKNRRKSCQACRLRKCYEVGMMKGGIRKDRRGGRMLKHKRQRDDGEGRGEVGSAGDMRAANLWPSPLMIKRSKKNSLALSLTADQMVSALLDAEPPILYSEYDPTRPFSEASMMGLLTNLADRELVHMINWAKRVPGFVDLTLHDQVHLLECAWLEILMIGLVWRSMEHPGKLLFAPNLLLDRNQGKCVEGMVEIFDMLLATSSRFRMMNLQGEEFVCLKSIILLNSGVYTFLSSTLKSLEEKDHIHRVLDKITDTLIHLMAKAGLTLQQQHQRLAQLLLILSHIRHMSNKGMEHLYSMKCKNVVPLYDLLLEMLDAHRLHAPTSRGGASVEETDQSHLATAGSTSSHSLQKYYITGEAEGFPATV
Method in brief: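 Using VM7Luc4E2 cells seeded 24hr before treatment, antagonist ICI-182,780 (10.0nM final) was added, followed by compounds at 15 concentrations. Plates incubated 22hr; ONE-Glo luminescence quantified reporter activity.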

[3] = qHTS assay to identify small molecule agonists or antagonists of the thyroid stimulating hormone receptor (TSHR) signaling pathway - wild type cell line counter screen (AID 1259384)
Method in brief: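 Wild-type Hek293 cells, 800/well, 18 h at 37C, then compound with Ro20-1724 for 30 min RT. cAMP by HTRF (cAMP-d2/anti-cAMP cryptate), 1 h RT, fluorescence read. 15 concentrations, triplicates.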

[4] = qHTS assay to identify small molecule agonists of the estrogen receptor alpha (ER-alpha) signaling pathway in the presence of an antagonist - cell viability counter screen (AID 1259386; active = well fitted curve in the direction sought with a large enough effect in the repeat runs; an effect the other way counts as inactive or inconclusive;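 note: cells exposed to compounds for 22 h at 37 °C before the viability read; nearly all actives have a fitted effect of over 30% in size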; note: potency is the fitted concentration of half-maximal effect)
Method in brief: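 ICI-182,780 at 10.0nM final accompanies the compound titration (15 concentrations, 22hr, 37C) on VM7Luc4E2 cells. The CellTiter-Fluor fluorescence readout runs in the same wells as the luciferase assay.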

[5] = molecular target: Progesterone receptor (Homo sapiens) (UniProt P06401); assay: qHTS assay to identify small molecule agonists of the progesterone receptor (PR) signaling pathway (AID 1346784); note: nearly all actives have a fitted effect of over 30% in size
Chain of Progesterone receptor (Homo sapiens) (P06401 whole entry, looked up): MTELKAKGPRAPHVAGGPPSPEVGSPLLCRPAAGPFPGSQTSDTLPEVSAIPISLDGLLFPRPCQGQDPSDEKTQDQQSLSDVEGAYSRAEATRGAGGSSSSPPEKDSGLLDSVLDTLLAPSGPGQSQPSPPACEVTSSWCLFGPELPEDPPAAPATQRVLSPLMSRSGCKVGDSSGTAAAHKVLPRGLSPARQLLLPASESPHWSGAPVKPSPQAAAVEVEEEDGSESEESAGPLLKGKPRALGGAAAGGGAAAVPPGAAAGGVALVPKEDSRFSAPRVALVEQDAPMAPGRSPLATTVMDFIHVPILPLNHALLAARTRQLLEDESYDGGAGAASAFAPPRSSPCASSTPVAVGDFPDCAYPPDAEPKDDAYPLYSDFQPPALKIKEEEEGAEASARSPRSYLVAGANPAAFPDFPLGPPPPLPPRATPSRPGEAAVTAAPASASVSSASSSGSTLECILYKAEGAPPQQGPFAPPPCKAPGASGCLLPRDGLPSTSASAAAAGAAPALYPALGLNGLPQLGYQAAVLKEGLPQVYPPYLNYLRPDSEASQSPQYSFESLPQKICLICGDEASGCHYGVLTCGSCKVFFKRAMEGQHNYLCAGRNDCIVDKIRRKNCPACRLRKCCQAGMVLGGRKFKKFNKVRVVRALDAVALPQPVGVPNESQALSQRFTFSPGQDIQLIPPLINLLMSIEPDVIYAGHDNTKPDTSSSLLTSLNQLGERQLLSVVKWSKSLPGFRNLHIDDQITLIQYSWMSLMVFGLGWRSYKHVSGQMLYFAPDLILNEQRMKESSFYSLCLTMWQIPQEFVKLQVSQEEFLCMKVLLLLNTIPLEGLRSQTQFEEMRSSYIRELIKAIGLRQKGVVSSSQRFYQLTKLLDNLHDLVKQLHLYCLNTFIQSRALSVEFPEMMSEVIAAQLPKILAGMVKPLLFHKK
Method in brief: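 Reporter assay, GripTite PR-UAS-bla HEK 293T cells: 16 hr exposure to DMSO-dissolved compounds at 37C, 5% CO2, in steroid-depleted (2% charcoal-stripped FBS) medium; beta-lactamase measured by FRET fluorescence.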

[6] = molecular target: Progesterone receptor (Homo sapiens) (UniProt P06401); assay: qHTS assay to identify small molecule antagonists of the progesterone receptor (PR) signaling pathway (AID 1346795; active = well fitted inhibition curve with a large enough effect in the signal ratio in the repeat runs, not every such curve was filed as active; the % refers to the signal ratio; note: potency is the fitted concentration of half-maximal effect)
Method in brief: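 Stimulus R5020 at 1 nM final; cells HEK293T PR-UAS-bla; medium with 2% charcoal-stripped FBS; compound exposure 16 hr at 37C, 5% CO2; detection by FRET beta-lactamase substrate, 2 hr, room temperature.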

[7] = qHTS assay to identify small molecule antagonists of the progesterone receptor (PR) signaling pathway - cell viability counter screen (AID 1346798; active = well fitted curve in the direction sought with a large enough effect in the repeat runs; an effect the other way counts as inactive or inconclusive; note: nearly all actives have a fitted effect of over 50% in size; note: potency is the fitted concentration of half-maximal effect)
Method in brief: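 In the same plates used for the beta-lactamase readout, cell viability of compound- and R5020-treated PR-UAS-bla HEK293T cells (16 hr, 37C) was assessed by CellTiter-Glo luminescence.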

[8] = qHTS assay to identify small molecule agonists of the progesterone receptor (PR) signaling pathway - cell viability counter screen (AID 1346799); note: nearly all actives have a fitted effect of over 45% in size; note: potency is the fitted concentration of half-maximal effect
Method in brief: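 Multiplexed viability read: CellTiter-Glo luminescence, 30 min RT, following LiveBLAzer FRET measurement on PR-UAS-bla HEK293T cells exposed to compounds 16 hr.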

[9] = molecular target: Thyrotropin receptor (Homo sapiens) (UniProt P16473); assay: qHTS assay to identify small molecule antagonists of the thyroid stimulating hormone receptor (TSHR) signaling pathway (AID 1259385); note: nearly all actives have a fitted effect of over 20% in size
Chain of Thyrotropin receptor (Homo sapiens) (P16473 whole entry, looked up): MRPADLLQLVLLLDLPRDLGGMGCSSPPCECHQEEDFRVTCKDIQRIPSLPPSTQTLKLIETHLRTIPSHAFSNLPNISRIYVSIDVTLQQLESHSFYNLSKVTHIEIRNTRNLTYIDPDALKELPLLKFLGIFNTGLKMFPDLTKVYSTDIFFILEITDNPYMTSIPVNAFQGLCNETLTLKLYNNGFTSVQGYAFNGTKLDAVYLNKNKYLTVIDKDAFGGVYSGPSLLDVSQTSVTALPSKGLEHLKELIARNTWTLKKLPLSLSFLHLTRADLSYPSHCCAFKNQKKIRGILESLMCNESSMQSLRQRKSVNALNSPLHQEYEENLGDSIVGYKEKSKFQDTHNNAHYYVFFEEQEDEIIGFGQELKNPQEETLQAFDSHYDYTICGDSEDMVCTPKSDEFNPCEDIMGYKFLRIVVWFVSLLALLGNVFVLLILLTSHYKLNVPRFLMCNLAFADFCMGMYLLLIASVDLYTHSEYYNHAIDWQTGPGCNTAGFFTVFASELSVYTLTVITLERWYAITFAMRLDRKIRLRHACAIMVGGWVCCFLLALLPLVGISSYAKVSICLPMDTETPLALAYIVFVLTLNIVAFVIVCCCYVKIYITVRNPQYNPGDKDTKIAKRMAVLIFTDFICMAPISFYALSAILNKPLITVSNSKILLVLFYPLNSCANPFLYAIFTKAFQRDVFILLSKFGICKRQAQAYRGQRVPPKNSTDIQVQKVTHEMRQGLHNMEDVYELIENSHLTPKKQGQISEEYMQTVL
Method in brief: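 TSHR-HEK293 cells (800/well) plated 18 h, then compounds with Ro20-1724 and TSH at 1.5 ng/mL final, 30 min at room temperature. cAMP quantified by HTRF (cAMP-d2/anti-cAMP-cryptate, 1 h); 15 concentrations in triplicate.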

| Compound | Potency [1] | Potency [2] | Potency [3] | Potency [4] | outcome [5] | Potency [6] | Potency [7] | Potency [8] | Potency [9] |
| --- | --- | --- | --- | --- | --- | --- | --- | --- | --- |
| CCOC(=O)C1=NN(c2ccc(Cl)cc2Cl)C(C)(C(=O)OCC)C1 (stereo not given) | inactive | inactive | inactive | inactive | inactive | 27.3 µM (active) | inactive | inactive | – |
| C[C@H]1O[C@@H](O[C@H]2CC[C@@]3(C)[C@H](CC[C@@H]4[C@@H]3C[C@@H](O)[C@]3(C)[C@@H](C5=CC(=O)OC5)CC[C@]43O)C2)C[C@H](O)[C@@H]1O[C@H]1C[C@H](O)[C@H](O[C@H]2C[C@H](O)[C@H](O[C@@H]3O[C@H](CO)[C@@H](O)[C@H](O)[C@H]3O)[C@@H](C)O2)[C@@H](C)O1 | 0.188 µM (active) | inactive | – | inactive | inactive | – | – | 0.266 µM (active) | – |
| Oc1cccc2c(O)cccc12 | 61.1 µM (active) | inactive | – | inactive | inactive | 48.6 µM (active) | inactive | inactive | – |
| Nc1cccnc1N | inactive | inactive | inactive | – | inactive | inactive | inactive | inactive | – |
| CC(=O)[C@]1(O)Cc2c(O)c3c(c(O)c2[C@@H](O[C@H]2C[C@H](N)[C@H](O)[C@H](C)O2)C1)C(=O)c1ccccc1C3=O | inactive | inactive | – | – | – | – | – | 1.33 µM (active) | – |
| c1ccc2cc3c4ccccc4c4ccccc4c3cc2c1 | inactive | – | inactive | inactive | inactive | inactive | inactive | inactive | inactive |
| Oc1ccc(C2(c3ccc(O)c(C4CCCCC4)c3)CCCCC2)cc1C1CCCCC1 | 27.3 µM (active) | inactive | inactive | – | – | – | 43.3 µM (active) | 27.3 µM (active) | – |
| Clc1cccc(Cl)n1 | inactive | inactive | – | – | inactive | – | inactive | inactive | – |
| SC1CCCCC1 | inactive | – | inactive | inactive | inactive | – | inactive | inactive | inactive |
| C=CC(=O)O[C@H]1C[C@@H]2CC[C@@]1(C)C2(C)C | inactive | inactive | – | inactive | inactive | inactive | inactive | – | – |
| CCC(C)(C)c1ccc(CC(C)CN2C[C@@H](C)O[C@@H](C)C2)cc1 (stereo not given in full) | inactive | inactive | inactive | – | inactive | inactive | – | – | – |
| CCCCCCCCCCCCN1CCCC1=O | 54.5 µM (active) | inactive | inactive | inactive | inactive | 48.6 µM (active) | – | – | – |
| CCc1cccc(CC)c1 | inactive | inactive | – | inactive | inactive | inactive | – | inactive | – |
| CCSCC | inactive | inactive | – | inactive | – | – | – | – | – |
| Cc1cccc2c1ccc1ccccc12 | inactive | inactive | – | inactive | inactive | – | inactive | inactive | – |
| O=C1CCC/C=C\CCCCCCCCCC1 | inactive | – | inactive | inactive | inactive | 48.6 µM (active) | – | – | inactive |

| Compound | Potency [1] | Potency [2] | Potency [3] | Potency [4] | outcome [5] | Potency [6] | Potency [7] | Potency [8] | Potency [9] |
| --- | --- | --- | --- | --- | --- | --- | --- | --- | --- |
| C=CC(C)(C)O | inactive | inactive | – | inactive | inactive | inactive | – | inactive | – |
| CC(=O)Nc1ccc(N=Nc2cc(C)ccc2O)cc1 | inactive | inactive | – | 15.4 µM (active) | inactive | 48.6 µM (active) | – | – | – |
| Nc1cc([N+](=O)[O-])cc(Cl)c1O | inactive | inactive | – | – | inactive | inactive | inactive | inactive | – |
| CC(CC(C)(C)C)CC(C)(C)CC(C)(C)C (stereo not given) | inactive | – | inactive | inactive | – | – | inactive | inactive | inactive |
| CC1=C(/C=C/C(C)=C/C=C/C(C)=C\C(=O)O)C(C)(C)CCC1 | inactive | inactive | – | inactive | inactive | inactive | – | inactive | – |
| Cc1ccc(Cl)c(N)c1Cl | inactive | – | inactive | inactive | – | – | – | – | inactive |
| CC(C)(C)C1=CC(=O)C(C(C)(C)C)=CC1=O | inactive | – | inactive | inactive | inactive | inactive | inactive | inactive | inactive |
| CC(=O)CC(N)=O | inactive | inactive | – | – | inactive | inactive | inactive | – | – |
| CCOc1ccc([N+](=O)[O-])cc1 | inactive | 24.7 µM (active) | – | inactive | – | 27.7 µM (active) | – | – | – |
| [Cl][Eu]([Cl])[Cl] | inactive | inactive | – | inactive | inactive | – | inactive | inactive | – |
| Oc1ccc2c(c1)CCC2 | inactive | inactive | – | inactive | – | – | inactive | inactive | – |
| Cc1cccc(C)c1C | inactive | – | inactive | inactive | inactive | inactive | – | inactive | inactive |
| O=C(CCN1CCC(c2ccccc2)C1)c1ccc2c(c1)OCCO2 (stereo not given) | inactive | inactive | inactive | – | – | inactive | – | – | inactive |
| Cc1c(Cl)c(=O)oc2cc(O)ccc12 | inactive | – | inactive | – | – | – | inactive | – | inactive |
| CCCOC(=O)c1ccc(O)cc1 | – | 47.5 µM (active) | inactive | – | inactive | – | – | – | – |
| Nc1ccc(N)c([N+](=O)[O-])c1 | – | – | – | 30.6 µM (active) | – | – | inactive | – | – |
